# In PubChem BioAssay AID1053115 (Broad Institute, 2014):
# Results with a measured potency or affinity are listed apart. Calls of active or inactive are those of the source.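 The calls were made as follows: active = cytotoxic compounds whose fitted half-maximal concentration is at most twice the top valid tested dose; inconclusive = flat curve showing 30 to 70% signal loss, or poor fit; inactive = the rest.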
# Assay: A549 cell cytotoxicity, dose response, cytotoxicity control, 24 h, CellTiter-Glo luminescence, cherry-picks (AID 1053115)
# Settings: A549 viability, CellTiter-Glo ATP luminescence; series mostly up to 30 µM
row,Structure (SMILES),outcome
1,C[C@@H]1CN([C@H](C)CO)S(=O)(=O)c2ccc(C#C[C@@H](C)O)cc2O[C@@H]1CN(C)Cc1ccccc1,inactive
2,C[C@H](O)C#Cc1ccc2c(c1)O[C@@H](CN(C)Cc1ccccc1)[C@H](C)CN([C@H](C)CO)S2(=O)=O,inactive
3,CN1c2ccc(C#Cc3cccnc3)cc2[C@H]2[C@H](CCN2C(=O)C2CCCCC2)[C@H]1CO,inactive
4,C[C@H](O)C#Cc1ccc2c(c1)O[C@H](CN(C)Cc1ccc(-c3ccccc3)cc1)[C@H](C)CN([C@H](C)CO)S2(=O)=O,inactive
5,C[C@H](O)C#Cc1ccc2c(c1)O[C@H](CN(C)Cc1ccc(-c3ccccc3)cc1)[C@H](C)CN([C@@H](C)CO)S2(=O)=O,inactive
6,N#Cc1ccc(-c2ccc3c(c2)[C@@H]2[C@@H](CCN2C(=O)C2CCCCC2)[C@@H](CO)N3)cc1,inactive
7,Cc1ccc(S(=O)(=O)N(C)C[C@H]2Oc3cc(C#Cc4ccncc4)ccc3S(=O)(=O)N([C@@H](C)CO)C[C@H]2C)cc1,inactive
8,C[C@H](CO)N1C[C@H](C)[C@@H](CN(C)Cc2ccccc2)Oc2cc(C#C[C@@H](C)O)ccc2S1(=O)=O,inactive
9,COc1ccccc1CN1CC[C@@H]2[C@H]1c1cc(-c3ccc(C(=O)N(C)C)cc3)ccc1N[C@@H]2CO,inactive
10,C[C@H](O)C#Cc1ccc2c(c1)O[C@@H](CN(C)Cc1ccccc1)[C@H](C)CN([C@@H](C)CO)S2(=O)=O,inactive
11,CCCNC(=O)c1cc2c(c(-c3cccc(-c4cccc(F)c4)c3)n1)[C@H](CCO)N([S@@](=O)C(C)(C)C)C2,inactive
12,C[C@@H]1CN([C@H](C)CO)C(=O)c2cccc(NC(=O)Nc3ccc(F)cc3)c2O[C@@H]1CN(C)S(=O)(=O)c1ccc(Cl)cc1,inactive
13,C[C@H](CO)N1C[C@H](C)[C@@H](CN(C)S(=O)(=O)c2ccc(Cl)cc2)Oc2c(NS(=O)(=O)c3cn(C)cn3)cccc2C1=O,inactive
14,C[C@@H]1CN([C@H](C)CO)S(=O)(=O)c2ccc(C#C[C@@H](C)O)cc2O[C@@H]1CN(C)Cc1ccc(-c2ccccc2)cc1,inactive
15,C[C@H](O)C#Cc1ccc2c(c1)O[C@H](CN(C)Cc1ccccc1)[C@@H](C)CN([C@@H](C)CO)S2(=O)=O,inactive
16,CN1CCN(C(=O)c2cc3c(c(-c4cccc(C#CCC5CCCC5)c4)n2)[C@@H](CCO)N(S(=O)C(C)(C)C)C3)CC1 (some centres not stated),inactive
17,C[C@H](O)C#Cc1ccc2c(c1)O[C@H](CN(C)Cc1ccccc1)[C@H](C)CN([C@@H](C)CO)S2(=O)=O,inactive
18,C[C@H](O)C#Cc1ccc2c(c1)O[C@H](CN(C)Cc1ccccc1)[C@@H](C)CN([C@H](C)CO)S2(=O)=O,inactive
19,CN(C)C(=O)c1ccc(-c2cccc(-c3nc(C(=O)NC4CCCCC4)cc4c3[C@@H](CCO)N([S@](=O)C(C)(C)C)C4)c2)cc1,inactive
20,OC[C@H]1Nc2ccc(-c3cccc(F)c3)cc2[C@@H]2[C@H]1CCN2Cc1ccc(F)cc1,inactive
21,C[C@@H]1CN([C@@H](C)CO)C(=O)Cc2cc(NC(=O)C3CCCCC3)ccc2O[C@H]1CN(C)C(=O)Nc1ccccc1,inactive
22,C[C@H]1CCCCO[C@H](CN(C)S(=O)(=O)c2ccc(Cl)cc2)[C@@H](C)CN([C@@H](C)CO)C(=O)c2cc(NC(=O)Nc3ccc(F)cc3)ccc2O1,inactive
